Here are results for 40 molecules from ChEMBL document CHEMBL3988442, “University of Dundee, Small-Polar-MMV Screening Library” (2021).

The target of this experiment is AMP-activated protein kinase, AMPK (Homo sapiens) (UniProt P54646+O43741+P54619+Q9UGJ0+Q9Y478+Q13131+Q9UGI9). Nature of the experiment: AMP-dependent Kinase enzyme assay. An in vitro enzyme assay that detects ADP turnover that is directly proportional to AMPK activity. This uses naive AMPK that is activated during the assay with MK-8722. The class given is functional. Also on record: scale not given: direction of the effect not stated beside the values. To be noted: 30 µM.
For the molecule `COC(=O)CCN(C)C(=O)c1csc(Cc2ccccc2F)n1`, the Percent Effect was -2.56%.

Consider `CC(NCc1ccnc(OC2CCC2)c1)c1cnn(C)c1` (stereo not given), for which the Percent Effect stood at 6.18%.

`CC(C)c1cc(NC(CCO)c2ccccc2)n2nccc2n1` (stereo not given): the Percent Effect was determined as 13.4%.

On to `CCCC1(CO)CCCN(C(=O)CNC(N)=O)C1` (stereo not given), for which the Percent Effect was 8.45%.

Take `CC1CCN(c2ncc(-c3ccccc3F)c(-c3nccn3C)n2)CC1`: the Percent Effect worked out at 15.2%.

`Cc1nn(C)c(Cl)c1C(=O)NCC1(C(N)=O)CCOCC1`: the Percent Effect is -1.15%.

Regarding `COCCC1(C(=O)O)CCN(c2cc(C)c3ccccc3n2)CC1`, the Percent Effect stood at 3.32%.

For the molecule `Cc1cc(CN2CCC(c3cc(Cc4ccccc4)n[nH]3)CC2)[nH]n1`, the Percent Effect was -6.49%.

For the molecule `CC(NC(=O)N1CCCC1)c1ccc(S(N)(=O)=O)cc1` (stereo not given), the Percent Effect was determined as 9.72%.

In the case of `COc1cccc2c1OCC(Cc1cc(C(=O)N3CCCC3)ccn1)C2` (stereo not given), the Percent Effect came to 5.36%.

Turning to `CCOCCC(=O)NC(c1noc(C)n1)c1ccccc1F` (stereo not given), the Percent Effect was 1.15%.

Turning to `Fc1cccc(OC2CCN(CCn3cc4ccccc4n3)CC2)c1`, the Percent Effect is 7.33%.

With `COc1cc2c(cc1CNCc1ccnc(-n3cccn3)c1)OC(C)C2` (stereo not given), the Percent Effect is -1.78%.

Consider `Cc1nc(NC2(CN3CCCCC3)CCCCC2)c2cnn(C)c2n1`, for which the Percent Effect is 5.76%.

`CC(C)c1nnc(CN2CC(n3cccn3)Cc3ccccc32)o1` (stereo not given): the Percent Effect is -5.15%.

Turning to `CC(C)c1nnc(C2CCN(CC(=O)Nc3cccnc3)CC2)o1`, the Percent Effect was -5.27%.

Consider `Cn1cc(S(=O)(=O)Nc2ccc3[nH]c(C4CCC4)nc3c2)cn1`, for which the Percent Effect was -6.7%.

As to `CN(CC1(CO)CCC1)c1nc2c(c(=O)[nH]1)Cc1ccccc1OC2`, the Percent Effect worked out at 1.42%.

Take `O=C1CN(C(=O)c2cc3c(F)cc(Br)cc3[nH]2)CCN1`: the Percent Effect worked out at 8.46%.

Turning to `CCN(CC)CCCNC(=O)Nc1c(C)cccc1C(C)C`, the Percent Effect turned out to be 4.58%.

Consider `CC(=O)N1CCN(C(=O)NC(C)Cn2ccnc2)CC1` (stereo not given), for which the Percent Effect is -4.12%.

As to `CCC(CN1CCCC1)n1cncc1-c1cnn(-c2ccccc2)c1` (stereo not given), the Percent Effect came out at 20%.

Regarding `Cc1nc(O)cc(CN2C[C@H](NC(=O)C3CCCC3)[C@@H](C3CC3)C2)n1`, the Percent Effect was -1.66%.

On to `O=C(c1cccc2ccnn12)N1CCCC1Cn1cccn1` (stereo not given), for which the Percent Effect is -1.71%.

For the molecule `CC(=O)Nc1ccc(CNC(=O)CNCc2sc(C)nc2C)cc1`, the Percent Effect came to 3.71%.

Take `Cc1ccc(C(=O)NC2CCCN(S(C)(=O)=O)C2)c(=O)[nH]1` (stereo not given): the Percent Effect was -0.668%.

With `CN1CCN(CCOc2ccc(NC(=O)c3ccncc3)cc2)CC1`, the Percent Effect was determined as 0.498%.

For the molecule `CSc1nccc(N2CCC3(CCCN(CCc4ccccc4)C3)C2)n1` (stereo not given), the Percent Effect came out at 5.34%.

Take `CC(C)(C)NC(=O)CNc1ncc(Br)cn1`: the Percent Effect was 7.93%.

As to `Cc1ccc(OCc2occc2C(=O)N2C[C@@H]3[C@@H](CN(C)C)[C@@H]3C2)cc1`, the Percent Effect stood at 14%.

As to `CSCC(C)(O)CNS(=O)(=O)c1cccc(Cl)c1` (stereo not given), the Percent Effect is -5.75%.

`N#Cc1c(N)nc2c(c1-c1c[nH]nc1C1CCCCC1)CNCC2`: the Percent Effect came to 17.6%.

`CCc1nc2n(n1)CC(NCC1=Cc3ccc(OC)cc3OC1)CC2` (stereo not given): the Percent Effect was found to be 8.35%.

Consider `Cn1ncc2c1CCCC2NCc1ccc(OCc2cccnc2)cc1` (stereo not given), for which the Percent Effect was found to be 2.53%.

Turning to `COC(=O)c1cc2n(n1)CCN(C(=O)c1csc(CN(C)C)n1)C2`, the Percent Effect was found to be 1.89%.

`COCCC(=O)N1CCC(c2nnc(-c3ccsc3)o2)CC1`: the Percent Effect amounted to 2.43%.

Turning to `COCC(=O)N1CCC(c2c(C(=O)N(C)C)sc3ncccc23)C1` (stereo not given), the Percent Effect came out at 1.82%.

Regarding `CCc1nsc(N2CCCN(CC(=O)N(C)C3CC3)CC2)n1`, the Percent Effect turned out to be 7.28%.

`CC(C)n1cc(CN(Cc2ccc(F)cc2)CC2CCCO2)cn1` (stereo not given): the Percent Effect came out at 5.24%.

Consider `O=C(NCc1cc(-c2ccccc2)no1)NC1CCCCNC1=O` (stereo not given), for which the Percent Effect was -4.86%.
